The values that follow come from PubChem BioAssay.

For part of these data: Measured potencies and affinities stand elsewhere. Active and inactive are the calls of the source.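 How the source made its calls, unless noted: active means fitted half-maximal concentration within 10 nM to 100 µM, steepness 0.5 to 2, significant signal drop, low assay interference; inactive means the rest.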

In assay [1] the target is Cell division control protein 42 homolog (Homo sapiens) (UniProt P60953). Description: inhibition of fluorescent GTP binding to constitutively active Cdc42 – biochemical, multiplex bead flow cytometry, Bodipy-FL-GTP, dose response (AID 1333;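 active means fitted half-maximal concentration within the tested dose range, moderate curve steepness, a statistically real signal drop, and little compound fluorescence or tag-binding interference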).
Cell division control protein 42 homolog (Homo sapiens), sequence (P60953 whole entry, looked up): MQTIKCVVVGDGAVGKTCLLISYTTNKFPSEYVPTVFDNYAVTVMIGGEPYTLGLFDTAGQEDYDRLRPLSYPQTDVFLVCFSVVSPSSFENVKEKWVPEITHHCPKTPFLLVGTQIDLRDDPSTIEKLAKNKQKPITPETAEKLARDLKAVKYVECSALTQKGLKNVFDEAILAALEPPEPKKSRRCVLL
The target is the same in assay [2]. The assay is described as follows: inhibition of fluorescent GTP binding to wildtype Cdc42 – biochemical, multiplex bead flow cytometry, Bodipy-FL-GTP, dose response (AID 1334;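 active means fitted half-maximal concentration within the tested range, moderate curve steepness, significant signal drop, and little compound fluorescence or bead-linkage interference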). Particulars: bead-based flow cytometry, Bodipy-FL-GTP binding to GST-Cdc42; at 100 µM (top of the series) unless noted. Background: Flow cytometry measures light scatter and fluorescence of single cells or particles in a stream.

Assay [3] deals with GTPase HRas (Homo sapiens) (UniProt P01112). The assay is described as follows: Ras wt fluorescent GTP loading blockade – biochemical, wildtype, multiplex bead flow cytometry, dose response (AID 1335). Particulars: bead-based flow cytometry, Bodipy-GTP binding to GST-Ras; at 100 µM (top of the series) unless noted.
GTPase HRas (Homo sapiens), sequence (P01112 whole entry, looked up): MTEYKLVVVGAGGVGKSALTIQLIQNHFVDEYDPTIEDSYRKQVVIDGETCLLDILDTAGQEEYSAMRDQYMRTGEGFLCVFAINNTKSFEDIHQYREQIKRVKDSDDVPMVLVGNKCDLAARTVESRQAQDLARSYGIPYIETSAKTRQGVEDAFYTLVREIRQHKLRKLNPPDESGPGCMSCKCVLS
The test system of assay [4] is Ras-related protein Rab-7a (dog), GTP binding. The assay is described as follows: blockers of fluorescent GTP binding to Rab7 – biochemical, wildtype, multiplex bead flow cytometry, dose response (AID 1336; call rule not given here).
Assay [5] has as its target Ras-related C3 botulinum toxin substrate 1 (Homo sapiens) (UniProt P63000). Description: inhibition of wildtype Rac1 nucleotide loading – biochemical, multiplex bead flow cytometry, dose response (AID 1340;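 active means dose curve with midpoint inside tested range, moderate steepness, plateau gap beyond fit error, low compound glow and bead-link interference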). The note with it: GST-Rac1 beads, Bodipy-FL-GTP binding; at 100 µM (top of the series) unless noted.
Assay [6] concerns the target GTPase HRas (Homo sapiens) (UniProt P01112). The assay is described as follows: blockade of GTP loading onto mutant Ras – biochemical, activated mutant, multiplex bead flow cytometry, dose response (AID 1341;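 active means dose-response curve with midpoint inside the tested range, moderate steepness, significant amplitude and little compound fluorescence or bead-attachment interference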;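 further: GST-tagged constitutively activated Ras mutant immobilized on beads and multiplexed with other GTPases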).

As for `COc1ccc(CCn2c(C(C)C)nc3c(c(=O)c4ccccc4n3C)c2=O)cc1`, the call in assay [1], in assay [4] and in assay [6] was inactive. For the same molecule, in assay [2], the fluorescence, percent of control (lower = inhibition) was 34.5%. The same molecule gave a GTP binding, percent of control in assay [3] of 82.6%. This molecule yielded a GTP binding signal, raw median fluorescence (lower = inhibition) (MCF (arbitrary fluorescence units)) in assay [5] of 241.
For `Cc1nnc(N2CCOCC2)c2nn(-c3ccccc3)c(C)c12`, the result in assay [1], in assay [4] and in assay [6] was inactive. Also, the fluorescence, percent of control (lower = inhibition) in assay [2] turned out to be 58.1%. Further, the GTP binding, percent of control in assay [3] was found to be 71.2%. The molecule further displayed a GTP binding signal, raw median fluorescence (lower = inhibition) (MCF (arbitrary fluorescence units)) in assay [5] of 198.
With `Cc1cc(OCc2ccc(C(=O)O)o2)ccc1Cl`, the call in assay [1], in assay [4] and in assay [6] was inactive. The fluorescence, percent of control (lower = inhibition) in assay [2] stood at 57.7%. The GTP binding, percent of control in assay [3] stood at 85.2%. The GTP binding signal, raw median fluorescence (lower = inhibition) (MCF (arbitrary fluorescence units)) in assay [5] is 31.8.
Consider `COc1ccc(C(=O)NC(=S)N2CC(C)OC(C)C2)cc1` (configuration not stated), for which the call in assay [1], in assay [4] and in assay [6] was inactive. In addition, the fluorescence, percent of control (lower = inhibition) in assay [2] is 54.3%. Besides, the GTP binding, percent of control in assay [3] was found to be 68.1%. The molecule further gave a GTP binding signal, raw median fluorescence (lower = inhibition) (MCF (arbitrary fluorescence units)) in assay [5] of 216.
With `O=C(COc1cc(Cl)ccc1Cl)Nc1nnc(CC(=O)N2CCOCC2)s1`, the outcome in assay [1], in assay [4] and in assay [6] was inactive. Besides, the fluorescence, percent of control (lower = inhibition) in assay [2] came to 90.6%. Besides, the GTP binding, percent of control in assay [3] was determined as 152%. Further, the GTP binding signal, raw median fluorescence (lower = inhibition) (MCF (arbitrary fluorescence units)) in assay [5] was 178.
For the molecule `Nc1nonc1C(=O)NCCN=Cc1cc(Cc2ccccc2)cc(Br)c1O`, the call in assay [1], in assay [4] and in assay [6] was inactive. For the same molecule, the fluorescence, percent of control (lower = inhibition) in assay [2] turned out to be 55.5%. In assay [3], this molecule returned a GTP binding, percent of control of 59%. For the same molecule, in assay [5], the GTP binding signal, raw median fluorescence (lower = inhibition) (MCF (arbitrary fluorescence units)) amounted to 192.
As to `Cc1nc2ncccn2c1-c1csc(Nc2ccc(O)cc2)n1`, the result in assay [1], in assay [4] and in assay [6] was inactive. The fluorescence, percent of control (lower = inhibition) in assay [2] came out at 20.9%. The molecule further came in with a GTP binding, percent of control in assay [3] of 46.8%. In assay [5], this molecule displayed a GTP binding signal, raw median fluorescence (lower = inhibition) (MCF (arbitrary fluorescence units)) of 106.
Turning to `CCCC(=O)c1ccc(N2CCOCC2)c(F)c1`, the molecule was classed as inactive in assay [1], in assay [4] and in assay [6]. The fluorescence, percent of control (lower = inhibition) in assay [2] turned out to be 48.4%. The GTP binding, percent of control in assay [3] was determined as 65.7%. This molecule yielded a GTP binding signal, raw median fluorescence (lower = inhibition) (MCF (arbitrary fluorescence units)) in assay [5] of 212.
For the molecule `COc1ccc(C(=O)c2c(O)cc(-c3ccc(OC)cc3)oc2=O)cc1`, the molecule was classed as inactive in assay [1] and in assay [4]. Besides, in assay [2], the fluorescence, percent of control (lower = inhibition) turned out to be 52.9%. Also, the GTP binding, percent of control in assay [3] was determined as 70.9%. Besides, the GTP binding signal, raw median fluorescence (lower = inhibition) (MCF (arbitrary fluorescence units)) in assay [5] came to 249.
For `CC(=O)c1c(C)[nH]c(C(=O)N2CCc3ccccc3C2)c1C`, the outcome in assay [1] and in assay [4] was inactive. For the same molecule, the fluorescence, percent of control (lower = inhibition) in assay [2] stood at 107%. Moreover, in assay [3], the GTP binding, percent of control came to 192%.
In the case of `Cc1cc(C(=O)NC(=S)Nc2cccc(C(=O)O)c2C)ccc1[N+](=O)[O-]`, the molecule was classed as inactive in assay [1], in assay [4] and in assay [6]. Moreover, the fluorescence, percent of control (lower = inhibition) in assay [2] is 37.3%. In assay [3], the GTP binding, percent of control turned out to be 85.8%. The GTP binding signal, raw median fluorescence (lower = inhibition) (MCF (arbitrary fluorescence units)) in assay [5] was 272.
Regarding `O=C(O)C1=C[C@H](c2ccc(C(F)(F)F)cc2)C[C@H](OCc2ccc(CO)cc2)O1`, the molecule was called inactive in assay [1], in assay [4] and in assay [6]. The fluorescence, percent of control (lower = inhibition) in assay [2] is 30.2%. In assay [3], this molecule gave a GTP binding, percent of control of 87.2%. Further, in assay [5], the GTP binding signal, raw median fluorescence (lower = inhibition) (MCF (arbitrary fluorescence units)) came out at 246.
On to `Cc1ccc(CNCc2c(C)[nH]c(C)c2C(=O)O)cc1`, for which the molecule was classed as inactive in assay [1], in assay [4] and in assay [6]. Further, the fluorescence, percent of control (lower = inhibition) in assay [2] was 64.4%. The molecule also yielded a GTP binding, percent of control in assay [3] of 88.9%. The GTP binding signal, raw median fluorescence (lower = inhibition) (MCF (arbitrary fluorescence units)) in assay [5] is 34.6.
`Cc1nnc(-n2ncc(C#N)c2N)c2nn(-c3cccc(Cl)c3)c(C)c12`: the result in assay [1], in assay [4] and in assay [6] was inactive. For the same molecule, the fluorescence, percent of control (lower = inhibition) in assay [2] was found to be 62.8%. In assay [3], this molecule displayed a GTP binding, percent of control of 76.8%. Further, in assay [5], the GTP binding signal, raw median fluorescence (lower = inhibition) (MCF (arbitrary fluorescence units)) was found to be 198.
Regarding `COc1ccccc1OCCSc1nc2ccccc2n1CC(=O)O`, the outcome in assay [1], in assay [4] and in assay [6] was inactive. Moreover, the fluorescence, percent of control (lower = inhibition) in assay [2] was found to be 62.3%. Further, the GTP binding, percent of control in assay [3] came to 87.1%. Besides, in assay [5], the GTP binding signal, raw median fluorescence (lower = inhibition) (MCF (arbitrary fluorescence units)) worked out at 33.6.
